Rab9 prom act = activates the Rab9 promoter; AID 485297; Potency, µM (highest dose often 9.22 µM), for the others: at the top dose activation, negative = inhibition, most hits filed as activators; Huh7 Rab9 promoter-luciferase reporter, luminescence, 24 h; 320,000 compounds, 2.8% hits; further: % of control where 0% means no effect; nearly all actives have a fitted effect of over 60% in size
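Huh7 cells stably carrying Rab9 promoter–luciferase reporter, plated 1500 cells/well, compound added after 2 h and incubated 24 h at 37 °C; luciferase luminescence then read after 10 min with detection reagent.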
ELG1 genotoxic = genotoxicity induction in ELG1-luciferase HEK293T cells; HEK293T ELG1-luciferase reporter, luminescence, 16 h; Potency, µM (highest dose often 46 µM), for the others: at the highest dose activity change, positive = activation, actives largely listed as activators; 330,000 compounds, 1.3% hits; AID 504466; further: % of control where 0% means no effect; nearly all actives have a fitted effect of over 60% in size
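Genotoxicity was scored as increased ELG1-luciferase reporter signal, measured by ONE-Glo luminescence (30 min, room temperature). Compound or vehicle exposure of the HEK293T reporter cells lasted 16 hr at 37°C.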
ELG1 repair inh = blocks ELG1-dependent DNA repair in HEK293T cells; Potency, µM (highest dose often 46.1 µM), for the others: top-dose activity change, negative = inhibition, most hits filed as inhibitors; AID 504467; HEK293T ELG1-luciferase reporter, luminescence, 16 h; DNA damage induced by 5-fluorouridine; 330,000 compounds, 2.3% hits; further: on the % scale 0 is the no-effect control and ±100 the full control effect; nearly all actives have a fitted effect of over 55% in size
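Step one: seed 2,000 cells per well. Step two: pin-transfer compound or DMSO alongside 5-fluorouridine. Step three: incubate 16 hr, 37 °C, 5% CO2. Step four: add ONE-Glo, wait 30 min, read luminescence.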
FLuc counter = inhibits or activates purified firefly luciferase, miR-21 counter-screen. P08659. purified FLuc, Km substrates, luminescence inhibition. Potency, µM (highest dose often 57.5 µM), inactives show top-dose activity change, negative = inhibition, actives largely listed as inhibitors. 360,000 compounds, 6.9% hits;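 further: plate controls were vehicle for no effect and reference inhibitor for full effect; nearly all actives have a fitted effect of over 55% in size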
Target sequence (P08659 whole entry, looked up): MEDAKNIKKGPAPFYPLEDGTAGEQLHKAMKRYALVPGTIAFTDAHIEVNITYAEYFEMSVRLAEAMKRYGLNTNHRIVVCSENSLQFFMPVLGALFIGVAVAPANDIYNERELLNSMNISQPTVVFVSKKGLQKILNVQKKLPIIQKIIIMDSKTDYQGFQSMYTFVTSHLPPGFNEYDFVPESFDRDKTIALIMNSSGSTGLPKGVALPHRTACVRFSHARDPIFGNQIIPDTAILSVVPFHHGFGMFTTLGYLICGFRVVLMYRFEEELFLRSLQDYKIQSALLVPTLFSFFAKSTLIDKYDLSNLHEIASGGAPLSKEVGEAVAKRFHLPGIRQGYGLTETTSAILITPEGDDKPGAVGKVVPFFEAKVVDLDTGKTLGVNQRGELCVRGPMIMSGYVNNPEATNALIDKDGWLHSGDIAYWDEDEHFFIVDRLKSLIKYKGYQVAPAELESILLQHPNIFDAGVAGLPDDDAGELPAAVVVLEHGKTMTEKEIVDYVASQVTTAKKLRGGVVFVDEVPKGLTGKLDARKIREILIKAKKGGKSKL
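Biochemical qHTS of compounds, final roughly 60 µM downward over six points, against 10 nM purified firefly luciferase using Km concentrations of substrates (10 uM D-luciferin, 10 uM ATP) in Tris acetate pH 7.5 buffer; luminescence output.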
NPC1 prom act = activates the NPC1 promoter. Huh7 NPC1 promoter luciferase reporter, 24 h. Potency, µM (titrated, usually from 9.22 µM), for inactives: top-dose activation, usual class: activators. 320,000 compounds, 2.4% hits. AID 485313; further: % of control where 0% means no effect; nearly all actives have a fitted effect of over 60% in size
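NPC1 promoter–luciferase Huh7 cells; 24 h compound; luminescence.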
SMN2 splice up = enhancers of SMN2 splice variant expression. HEK293 SMN2-luciferase splicing reporter, luminescence, 30-36 h. Potency, µM (highest dose often 46.1 µM), without a hit: at the top dose activity change, positive = activation, hits mostly activators. 210,000 compounds, 2.8% hits; further: % of control where 0% means no effect; nearly all actives have a fitted effect of over 55% in size
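HEK293 cells carry an SMN2 […]–luciferase reporter in which exon 7 inclusion puts luciferase in frame. Cells were plated 10-12 h before compound addition, then incubated 30-36 h at 37C. ONE-Glo luminescence was read; sodium butyrate at 4.5 mM final served as control.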
Starred values were filed as active, the others as inactive; u = inconclusive; x = not tested or not shown; [ ] = remark or other dose. In the library only some 9.4% were active in any assay of this set; here they are far more common. The call rests on the fitted dose curve; in most records, active means well fitted curve in the direction sought with a large enough effect; inconclusive means small, poorly fitted or top-dose-only effect, or another doubt; inactive means no such curve, though single readings can be large; an effect the other way counts as inactive or inconclusive. Potency means the concentration at half of the fitted maximal effect.

SMILES	Rab9 prom act	ELG1 genotoxic	ELG1 repair inh	FLuc counter	NPC1 prom act	SMN2 splice up
O=C1NC(=O)/C(=C/c2cc3c(cc2Br)OCO3)S1	3.1%	0.5%	-4.2%	u	-2.5%	x
O=S(=O)(c1ccc2ccccc2c1)n1nc(-c2ccco2)nc1NCc1cccc(Cl)c1	x	x	x	-8.0%	x	x
Nc1nnc(-c2ccccc2F)s1	15.5%	14.6%	u	u	8.6%	x
O=C(CCSc1ccc(Cl)cc1)N1CCCCCC1	3.55µM*	14.3%	u	19µM*	u	7.4%
O=c1/c(=C/c2cn(-c3ccccc3)nc2-c2ccc(F)cc2)sc2nc3ccccc3n12	1.0%	-2.3%	0.5%	2.6%	1.8%	0.0%
CCc1ccc(NC(=O)c2sc3nc(C)cc(C)c3c2NC(=O)c2ccccc2OC)cc1	x	x	x	-0.1%	x	19.5%
Cc1ccc(C)c(N2CCN(C(=O)c3cc(S(=O)(=O)N4CCCCC4)cn3C)CC2)c1	x	x	x	-4.8%	x	x
Cc1occc1C(=O)Nc1ccc2c(c1)CCC2	3.98µM*	18.4µM*	u	9.53µM*	3.55µM*	11.2µM*
COc1ccccc1NC(=O)CN1CCCCCC1	-1.2%	0.3%	19.9%	0.9%	1.7%	x
N#Cc1ccccc1Sc1ccccc1C(=O)OCC(N)=O	-2.2%	0.6%	4.8%	1.4%	-4.4%	15.7%
CC1=C(C(=O)Nc2cccnc2)C(c2cccc(F)c2)n2nc(SCc3ccccc3)nc2N1 (centres undefined)	x	x	x	0.3%	x	9.7%
COc1ccc(OCc2cc(C(=O)N3CCC(OC)CC3)no2)c2ccccc12	2.51µM*	u	u	10.7µM*	u	x
CCOc1ccc(NC(=O)C2CC(=O)NC(=Nc3ccc(Cl)c(Cl)c3)S2)cc1 (centres undefined)	x	x	x	-6.9%	x	-0.3%
Cc1nc(SCc2nc3ccccc3[nH]2)c2oc3cc(Br)ccc3c2n1	x	-2.1%	18.3µM*	x	x	x
CCCN(CCC)CCNC(=O)C1CCN(c2nc3ccc(CC)cc3s2)CC1	x	x	x	21.3µM*	x	23.7%
Cc1cc(C(=O)Nc2ccc3c(c2)OCCO3)c2ccccc2n1	2.1%	7.8%	28.4%	-2.9%	0.6%	-17.6%
COc1ccc(CCN=C(N)NS(=O)(=O)c2ccc(F)cc2)cc1	4.1%	-11.3%	18.3µM*	-1.5%	-2.6%	-43.8%
O=C1CCCc2cc(S(=O)(=O)NCC3CCC(C(=O)Nc4ccccc4F)CC3)ccc2N1 (centres undefined)	x	x	x	-10.1%	x	x
Cc1ccc(-c2cc(C(=O)NCc3cccnc3)no2)cc1	u	13µM*	u	10.7µM*	u	21.7%
C/C(=N/OC(=O)CC(C)C)c1cc(-c2ccc(Cl)cc2)no1	2.82µM*	u	u	u	u	17.8µM*
N/C(=N\OC(=O)COc1ccc2ccccc2c1Br)c1ccccn1	u	u	u	21.3µM*	u	u
COc1ccc(/C=N/Nc2nncc3ccccc23)cc1	0.199µM*	0.259µM*	u	0.169µM*	0.282µM*	0.708µM*
O=C(NCc1ccc2c(c1)OCO2)c1ccc2c(c1)N(Cc1cccc(Cl)c1)C(=O)c1ccccc1S2=O (centres undefined)	x	x	x	-2.2%	x	x
CCOC(=O)c1ccc2c(c1)nc(-c1ccccn1)n2CC	3.55µM*	u	u	1.51µM*	u	x
O=C1/C(=C/c2cccs2)COc2ccccc21	15.2%	u	u	1.35µM*	-2.2%	-2.0%
SMILES	Rab9 prom act	ELG1 genotoxic	ELG1 repair inh	FLuc counter	NPC1 prom act	SMN2 splice up
CNC(=S)N/N=C1\C(=O)c2cccc3cccc1c23	u	u	u	u	21.7%	26.6%
Cc1nc(NC(=O)CCc2ccccc2)sc1C	25.5%	u	u	16.9µM*	27.2%	x
CNC(=O)C1CCC(Cn2c(=O)c3sccc3n(CC(=O)N3CCCC(C)C3)c2=O)CC1 (centres undefined)	x	x	x	-0.4%	x	x
Cc1ccc(-n2nc3c(N4CCC(C(=O)NCCc5ccccc5)CC4)nnc(C)c3c2C)cc1	x	x	x	-4.9%	x	x
CC(=O)Nc1cccc(NC(=O)c2ccc(COc3ccccc3)cc2)c1	2.82µM*	14.6µM*	u	2.13µM*	2.82µM*	x
Cc1cc2nn(-c3ccc(F)cc3)nc2cc1NC(=O)c1cccc2ccccc12	x	x	x	4.0%	x	-2.6%
COc1ccc(NS(=O)(=O)c2cccc(NC(=O)C3=NN(c4ccccc4)C(=O)CC3)c2)cc1	-16.8%	-5.2%[9.26 µM]	9.2µM*	0.9%	-11.5%	x
Cc1csc2nc(-c3cccc(NC(=O)c4cccc(F)c4)c3)cn12	x	x	x	9.53µM*	x	x
N#C/C(=C\c1cccc(OCC(=O)O)c1)c1nc2ccccc2[nH]1	13.0%	1.7%	-4.9%	16.9µM*	-4.2%	x
COc1ccc(CNc2ccc(Br)cc2)cc1	u	u	u	23.9µM*	u	-0.7%
CCOC(=O)c1cc(-c2ccccc2)n(CCC(=O)N2CCN(c3ccccn3)CC2)c1C	0.9%	-6.3%	23.1µM*	0.8%	-0.6%	-1.2%
COc1ccccc1/C=N/NC(=O)c1cccc2ccccc12	-2.8%	-2.3%	13.5%	-2.3%	-1.5%	x
CCc1cc2c(=O)c(-c3nc(C)cs3)coc2cc1OC(C)C(=O)NCCO (centres undefined)	1.3%	-6.4%	u	10.7µM*	0.4%	-5.6%
COc1ccc(Nc2c3c(nc4ccc(NC(=O)/C=C/c5cccc(OC)c5OC)cc24)CCCC3)cc1OC	x	x	x	9.7%	x	-99.4%
COc1ccc2sc(N(Cc3cccnc3)C(=O)C3COc4ccccc4O3)nc2c1 (centres undefined)	x	x	x	-11.2%	x	x
Cc1csc2nc(-c3cccc(NC(=O)c4ccccc4F)c3)cn12	x	x	x	6.75µM*	x	x
CC1Sc2ccc(C(=O)Nc3ncccc3O)cc2NC1=O (centres undefined)	0.891µM*	u	u	7.57µM*	1.26µM*	x
Cc1[nH]n(C(N)=S)c(=O)c1N=Nc1cccc(C(F)(F)F)c1	19.1%[1.84 µM]	4.6%	u	9.53µM*	3.98µM*	x
NC(=O)c1ccccc1N/C=C/C(=O)c1ccc(Cl)cc1	0.398µM*	u	u	0.239µM*	0.398µM*	8.91µM*
COc1cc(/C=C/c2ccc3cccc(OC)c3n2)c(O)c([N+](=O)[O-])c1	-4.3%	-0.3%	1.3%	-4.7%	8.7%	-2.2%
CC(C)CCOCC(=O)Nc1cccc(C(=O)O)c1	0.501µM*	u	u	5.36µM*	0.708µM*	14.1µM*
Cc1ccc(C(=O)O/N=C(\N)Cc2cccs2)cc1[N+](=O)[O-]	3.16µM*	u	u	0.1%	2.24µM*	x
COc1ccc2nc(NC(=O)CS(=O)(=O)c3ccc(C)cc3)sc2c1	0.2%	-11.4%	10.3%	u	-0.9%	x
COc1ccc(OC)c(/C=C/c2ccc3cccc(O)c3n2)c1	6.2%	u	u	13.5µM*	10.6%	x
COc1ccccc1-c1nnc(NC(=O)CSc2nncn2C)s1	u	5.7%	u	0.757µM*	u	11.2µM*
COc1ccc(-c2cc(C(=O)Nc3cccnc3)no2)cc1OC	u	u	u	19µM*	2.24µM*	2.9%
